Measurements reported in PubChem BioAssay (EPA / NIEHS).
Records with an inconclusive call do not appear. Where a structure was tested more than once in an assay, its records may differ in their call. Calls of active or inactive are those of the source. The calls were made as follows: active = hit-call score of the fitted dose curve at least 0.9, where 1 is the maximum; inconclusive = response in the unintended direction; inactive = score below 0.9.

Legend:
[1] = target: Cellular tumor antigen p53 (Homo sapiens) (UniProt P04637); experiment: TOX21_p53_BLA_p2_ratio: Tox21 HCT-116 p53 Agonism Beta-lactamase Assay, Ratio, Phase 2 (AID 2283592)
Procedure, shortened: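 Readout: blue/green (460/530 nm) FRET emission ratio after 2 h CCF4-AM loading at room temperature, excitation 405 nm. HCT116 p53 bla cells, 16 h compound exposure at 37C, 5% CO2; agonist direction fitted against DMSO baseline.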

[2] = TOX21_p53_BLA_p3_viability: Viability Assessment in the Tox21 HCT-116 p53 Agonism Beta-lactamase Assay, Phase 3 (AID 2283593);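 also: cells exposed to compound for 16 h before reading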
Procedure, shortened: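 HCT116 cells, 4000/well, dosed 5 h after plating by pin transfer (217-fold dilution from DMSO stock) and incubated 16 h at 37C, 5% CO2. Viability read as ATP luminescence with CellTiter-Glo after 30 min at room temperature.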

[3] = target: Cellular tumor antigen p53 (Homo sapiens) (UniProt P04637); experiment: TOX21_p53_BLA_p3_ratio: Tox21 HCT-116 p53 Agonism Beta-lactamase Assay, Ratio, Phase 3 (AID 2283596)
Procedure, shortened: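 Cells were seeded at 4000/well, rested 5 h at 37C, then dosed with DMSO compound solutions (217-fold dilution) for 16 h. CCF4-AM substrate was loaded for 2 h at room temperature, and the 460/530 nm emission ratio was fitted for gain of signal versus DMSO.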

[4] = TOX21_p53_BLA_p4_viability: Viability Assessment in the Tox21 HCT-116 p53 Agonism Beta-lactamase Assay, Phase 4 (AID 2283597);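 also: hits lower the luminescence signal meaning cytotoxicity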
Procedure, shortened: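 ATP content by CellTiter-Glo luminescence, 30 min RT, read after the beta-lactamase ratio step. Cells: HCT116, 4000/well, compound added after 5 h, exposure 16 h at 37C. Signal loss = reduced viability.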

[5] = target: Cellular tumor antigen p53 (Homo sapiens) (UniProt P04637); experiment: TOX21_p53_BLA_p5_ratio: Tox21 HCT-116 p53 Agonism Beta-lactamase Assay, Ratio, Phase 5 (AID 2283599)
Procedure, shortened: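 HCT-116 p53-bla cells (4000/well) plated 5 h, dosed with compound (217-fold DMSO dilution) for 16 h at 37 C; CCF4-AM substrate 2 h at room temperature. Activity is the 460/530 nm emission ratio (405 nm excitation), fitted in gain-of-signal direction versus DMSO.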

[6] = TOX21_p53_BLA_p5_viability: Viability Assessment in the Tox21 HCT-116 p53 Agonism Beta-lactamase Assay, Phase 5 (AID 2283600)
Procedure, shortened: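 ATP luminescence (CellTiter-Glo, 30 min, RT) served as the viability read-out, with loss of signal indicating cytotoxicity. Compounds in DMSO were pinned at a 217-fold dilution onto 4000 cells/well and incubated 16 h, 37C.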

[7] = target: Cellular tumor antigen p53 (Homo sapiens) (UniProt P04637); experiment: TOX21_p53_BLA_p4_ratio: Tox21 HCT-116 p53 Agonism Beta-lactamase Assay, Ratio, Phase 4 (AID 2283601)
Procedure, shortened: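 HCT-116 p53 beta-lactamase reporter cells (4000/well) preincubated 5 h, then compound (217-fold dilution of DMSO stock) for 16 h at 37C. CCF4-AM substrate added 2 h at room temperature; 460/530 nm emission ratio fitted upward versus DMSO.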

Sequence of Cellular tumor antigen p53 (Homo sapiens) (P04637 whole entry, looked up): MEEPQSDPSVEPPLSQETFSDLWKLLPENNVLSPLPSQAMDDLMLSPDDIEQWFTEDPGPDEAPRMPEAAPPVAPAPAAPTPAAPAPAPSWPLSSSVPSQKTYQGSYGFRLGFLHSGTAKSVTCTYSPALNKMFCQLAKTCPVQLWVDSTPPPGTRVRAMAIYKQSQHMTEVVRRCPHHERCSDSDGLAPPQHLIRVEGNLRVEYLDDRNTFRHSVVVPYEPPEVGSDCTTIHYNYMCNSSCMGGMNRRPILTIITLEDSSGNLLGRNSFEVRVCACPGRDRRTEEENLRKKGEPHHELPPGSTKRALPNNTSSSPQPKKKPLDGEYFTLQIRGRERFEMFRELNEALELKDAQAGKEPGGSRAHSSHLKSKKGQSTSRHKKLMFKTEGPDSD

Compound	AC50 [1]	outcome [2]	AC50 [3]	outcome [4]	AC50 [5]	outcome [6]	outcome [7]	outcome [1]	outcome [3]	outcome [5]	AC50 [7]	AC50 [4]	AC50 [2]
O=C(NN=Cc1ccc([N+](=O)[O-])o1)c1ccc(O)cc1	10.2 µM (active)	inactive	16.2 µM (active)	inactive	15.5 µM (active)	inactive	inactive						
COc1cc(NC(C)CCCN)c2ncccc2c1 (configuration not stated)		inactive		inactive		inactive	inactive	inactive	inactive	inactive			
CC1(C)[C@@H]2CC[C@@]1(C)[C@H](OC(=O)CSC#N)C2		inactive		inactive				inactive	inactive	inactive			
CC(C)[C@@H](C)/C=C/[C@@H](C)[C@H]1CC[C@H]2/C(=C/C=C3\C[C@@H](O)CC[C@@H]3C)CCC[C@]12C		inactive		inactive				inactive	inactive				
CCC1OC(=O)C[C@@H](O)[C@H](C)[C@@H](O[C@@H]2O[C@H](C)C[C@H](N(C)C)[C@H]2O)[C@@H](CC=O)C[C@@H](C)C(=O)/C=C/[C@]2(C)OC2C1C (some centres not stated)		inactive		inactive	35 µM (active)		inactive	inactive	inactive	inactive	27.1 µM (active)		
Nc1ccc(S(=O)(=O)O)cc1		inactive						inactive	inactive				
O=C(Cn1cnnn1)N[C@@H]1C(=O)N2C(C(=O)O)=C(CSc3nncs3)CS[C@H]12		inactive		inactive		inactive		inactive	inactive	inactive			
Cc1cc2c(cc1S(N)(=O)=O)S(=O)(=O)CCC2		inactive		inactive		inactive	inactive	inactive	inactive	inactive			
CCCCCCCCCCCCCCCC(=O)O[C@@H]1[C@@H](O)[C@@H](O)[C@@H]([C@H](NC(=O)[C@@H]2C[C@@H](CCC)CN2C)[C@H](C)Cl)O[C@@H]1SC		inactive		inactive		inactive	inactive	inactive	inactive	inactive			
CC(=O)Nc1ccc(S(=O)(=O)Nc2ccc([N+](=O)[O-])cc2)cc1		inactive		inactive				inactive	inactive	inactive			
CCOC(=O)CS		inactive		inactive		inactive	inactive	inactive	inactive	inactive			
CCCCNC1CC(C)(C)NC(C)(C)C1		inactive		inactive				inactive	inactive	inactive			
CCN1CC(CCN2CCOCC2)C(c2ccccc2)(c2ccccc2)C1=O (configuration not stated)		inactive		inactive				inactive	inactive	inactive			
O=C(O)CN1C(=O)c2cccc3cccc(c23)C1=O		inactive		inactive				inactive	inactive	inactive			
O=S(=O)(O)c1cc(I)c(O)c2ncccc12		inactive		inactive		inactive	inactive	inactive	inactive	inactive			
CCCCOc1cc(C(=O)OCCN(CC)CC)ccc1N		inactive		inactive				inactive	inactive	inactive			
Nc1nnnn1-c1ccccc1		inactive		inactive		inactive		inactive	inactive	inactive			
OC[C@]1(O)OC[C@@H](O)[C@H](O)[C@@H]1O		inactive		inactive		inactive	inactive	inactive	inactive	inactive			
Nc1ccn([C@@H]2O[C@H](CO)[C@@H](O)C2(F)F)c(=O)n1	0.176 µM (active)	inactive	0.181 µM (active)	inactive	0.26 µM (active)	inactive					0.188 µM (active)		
C#CCOc1ccc2c(C)cc(=O)oc2c1		inactive		inactive		inactive	inactive	inactive	inactive	inactive			
O=C(O)c1cc(O)c2c(c1)C(=O)c1cccc(O)c1C2=O		inactive		inactive		inactive	inactive	inactive	inactive	inactive			
CC1(CN2CCC(n3c(=O)[nH]c4ccccc43)CC2)OCc2ccccc2-n2cccc21 (configuration not stated)		inactive				inactive	inactive	inactive	inactive	inactive		33.3 µM (active)	
O=C(O)CCCl		inactive		inactive		inactive	inactive	inactive	inactive	inactive			
COC(=O)C1=C(C)NC(C)=C(C(=O)OC(C)(C)CN(C)CCC(c2ccccc2)c2ccccc2)C1c1cccc([N+](=O)[O-])c1 (configuration not stated)		inactive		inactive		inactive	inactive	inactive	inactive	inactive			
Clc1cc(Cl)c(OCC#CI)cc1Cl	33.7 µM (active)	inactive			39.7 µM (active)	inactive	inactive		inactive			23 µM (active)	
Cc1c(N)nc(C(CC(N)=O)NCC(N)C(N)=O)nc1C(=O)NC(C(=O)NC(C)C(O)C(C)C(=O)NC(C(=O)NCCc1nc(-c2nc(C(=O)NCCCN[C@@H](C)c3ccccc3)cs2)cs1)C(C)O)C(O[C@@H]1O[C@@H](CO)[C@@H](O)[C@H](O)[C@@H]1O[C@H]1O[C@H](CO)[C@@H](O)[C@H](OC(N)=O)[C@@H]1O)c1cnc[nH]1 (some centres not stated)	0.286 µM (active)	inactive	0.301 µM (active)	inactive	0.43 µM (active)	inactive					0.193 µM (active)		

Compound	AC50 [1]	outcome [2]	AC50 [3]	outcome [4]	AC50 [5]	outcome [6]	outcome [7]	outcome [1]	outcome [3]	outcome [5]	AC50 [7]	AC50 [4]	AC50 [2]
CCCCCCCCCCCl		inactive		inactive		inactive	inactive	inactive	inactive	inactive			
Oc1ccc(Cc2ccccc2)cc1	66.5 µM (active)	inactive		inactive		inactive	inactive		inactive	inactive			
CCN(CC)CCSC(=O)C(c1ccccc1)c1ccccc1		inactive		inactive		inactive	inactive	inactive	inactive	inactive			
CC(=O)O[C@H]1C(=O)[C@@]2(C)[C@H]([C@H](OC(=O)c3ccccc3)[C@]3(O)C[C@H](OC(=O)[C@H](O)[C@@H](NC(=O)c4ccccc4)c4ccccc4)C(C)=C1C3(C)C)[C@]1(OC(C)=O)CO[C@@H]1C[C@@H]2O	0.179 µM (active)	inactive	0.00826 µM (active)	inactive	4.57 µM (active)	inactive					0.00702 µM (active)		
Cc1cccn2c(=O)c(-c3nnn[nH]3)cnc12		inactive		inactive		inactive	inactive	inactive	inactive	inactive			
Cc1cn([C@H]2C[C@H](O)[C@@H](CO)O2)c(=O)[nH]c1=O		inactive		inactive		inactive	inactive	inactive	inactive	inactive			
O=C1OC(O)C(C(Cl)Cl)=C1Cl (configuration not stated)	13.2 µM (active)		13.3 µM (active)		25.6 µM (active)	inactive	inactive					12.7 µM (active)	14.6 µM (active)
C=C1/C(=C\C=C2/CCC[C@]3(C)[C@@H]([C@H](C)OCCC(C)(C)O)CC[C@@H]23)C[C@@H](O)C[C@@H]1O	12.7 µM (active)	inactive	14.3 µM (active)	inactive	13.5 µM (active)	inactive					9.97 µM (active)		
c1ccc(-n2cnnn2)cc1		inactive		inactive		inactive	inactive	inactive	inactive	inactive			
CC1(C)O[C@H]2CC(=O)OC[C@]23[C@H]2CC[C@@]4(C)[C@H](c5ccoc5)OC(=O)[C@H]5O[C@]54[C@]2(C)C(=O)C[C@@H]13		inactive		inactive		inactive	inactive	inactive	inactive	inactive			
O=[N+]([O-])c1cccc(S(=O)(=O)O)c1		inactive		inactive		inactive	inactive	inactive	inactive	inactive			
COC(=O)[C@@H]1[C@H]2C[C@H]3c4[nH]c5ccccc5c4CCN3C[C@@H]2CC[C@@H]1O		inactive		inactive		inactive	inactive	inactive	inactive	inactive			
CCCCOC(=O)c1ccc(N)cc1		inactive		inactive		inactive	inactive	inactive	inactive	inactive			
CCn1cc(C(=O)O)c(=O)c2cc(F)c(N3CCN(C)CC3)cc21		inactive		inactive		inactive	inactive	inactive	inactive	inactive			
C[N+](C)(CCOc1ccccc1)Cc1cccs1		inactive		inactive		inactive	inactive	inactive	inactive	inactive			
O=S1(=O)c2cccc3cccc(c23)N1CCCN1CCN(c2ccc(F)cc2)CC1		inactive				inactive	inactive	inactive	inactive	inactive		41.2 µM (active)	
CCN(CC)CCNc1ccc(CO)c2sc3ccccc3c(=O)c12	16.2 µM (active)	inactive	23.2 µM (active)		20.5 µM (active)	inactive					14.3 µM (active)	33.2 µM (active)	
Nc1ncnc2c1ncn2[C@@H]1O[C@H](COP(=O)(O)OP(=O)(O)OP(=O)(O)O)[C@@H](O)[C@H]1O		inactive		inactive		inactive	inactive	inactive	inactive	inactive			
CCC[C@@H]1C[C@@H](C(=O)N[C@@H]([C@H]2O[C@H](SC)[C@H](OP(=O)(O)O)[C@@H](O)[C@H]2O)[C@H](C)Cl)N(C)C1		inactive		inactive		inactive	inactive	inactive	inactive	inactive			
CC(C)(C)S		inactive		inactive		inactive	inactive	inactive	inactive	inactive			
C=C(C)C(=O)OCC(C)(C)COC(=O)C(=C)C		inactive		inactive		inactive	inactive	inactive	inactive	inactive			
Cc1cc(S(=O)(=O)O)c(N)cc1Cl		inactive		inactive		inactive	inactive	inactive	inactive	inactive			
CCCC(=O)N1CCCN(c2nc(N)c3cc(OC)c(OC)cc3n2)CC1		inactive		inactive		inactive	inactive	inactive	inactive	inactive			
COc1cc2c(cc1N)oc1ccccc12		inactive		inactive		inactive		inactive	inactive	inactive	66.1 µM (active)		
COCC(O)CO (configuration not stated)		inactive		inactive		inactive	inactive	inactive	inactive	inactive			
